# Measurements published in article PMC4336329 (PLoS ONE, 2015).
# Out of some 310,000 compounds screened, about 14,000 (4.5%) showed an effect of 50% or more. The effect is printed as a negative number. The entries come from a sample that favours strong results as a whole.
# Target: human ether-à-go-go-related gene (hERG) potassium channel (human, UniProt Q12809)
# Assay: primary screen, population patch clamp on CHO cells stably expressing hERG; higher = less effect of the substance
# 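Further: peak tail current of the secondary pulse compared with the same well before compound.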
# Chain of human ether-à-go-go-related gene (hERG) potassium channel (Q12809 whole entry, looked up): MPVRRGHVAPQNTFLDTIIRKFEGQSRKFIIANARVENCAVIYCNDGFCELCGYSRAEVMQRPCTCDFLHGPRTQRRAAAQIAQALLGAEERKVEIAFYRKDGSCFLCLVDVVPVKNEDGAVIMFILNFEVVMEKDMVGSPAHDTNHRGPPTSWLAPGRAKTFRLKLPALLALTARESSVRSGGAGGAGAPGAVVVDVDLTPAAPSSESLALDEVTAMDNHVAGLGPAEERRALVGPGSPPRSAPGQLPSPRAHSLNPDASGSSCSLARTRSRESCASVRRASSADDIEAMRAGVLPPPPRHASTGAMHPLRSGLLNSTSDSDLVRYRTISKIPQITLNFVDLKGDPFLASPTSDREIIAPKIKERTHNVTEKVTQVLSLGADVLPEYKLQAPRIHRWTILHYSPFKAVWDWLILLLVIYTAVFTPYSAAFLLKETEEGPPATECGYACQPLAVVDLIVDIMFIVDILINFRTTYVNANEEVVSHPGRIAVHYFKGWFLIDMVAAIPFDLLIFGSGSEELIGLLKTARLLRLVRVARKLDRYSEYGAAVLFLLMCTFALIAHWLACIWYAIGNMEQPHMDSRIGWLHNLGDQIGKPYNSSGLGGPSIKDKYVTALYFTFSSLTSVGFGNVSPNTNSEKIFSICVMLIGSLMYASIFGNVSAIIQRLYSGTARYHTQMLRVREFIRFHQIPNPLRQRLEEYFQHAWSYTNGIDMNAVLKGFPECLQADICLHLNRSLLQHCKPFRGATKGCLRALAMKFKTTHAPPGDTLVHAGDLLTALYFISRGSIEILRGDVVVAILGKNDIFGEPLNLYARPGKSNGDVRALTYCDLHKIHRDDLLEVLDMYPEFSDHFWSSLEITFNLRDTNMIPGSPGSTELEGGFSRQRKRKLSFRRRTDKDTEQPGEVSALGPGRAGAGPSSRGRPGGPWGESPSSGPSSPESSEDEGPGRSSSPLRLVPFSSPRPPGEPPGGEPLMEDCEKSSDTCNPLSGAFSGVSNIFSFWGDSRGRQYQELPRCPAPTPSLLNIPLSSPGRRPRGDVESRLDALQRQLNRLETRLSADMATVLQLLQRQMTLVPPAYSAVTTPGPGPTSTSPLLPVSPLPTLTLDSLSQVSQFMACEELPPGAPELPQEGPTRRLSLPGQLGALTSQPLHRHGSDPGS
row,SMILES,"hERG current change (%, negative = inhibition) at 10uM"
1,Cc1ccc(NC(=O)c2ccco2)cc1NC(=O)CSc1nnc(-c2cccs2)n1C,-38%
2,O=C(CNC(=O)c1ccc([N+](=O)[O-])cc1)c1ccccc1,-6.36%
3,CCc1c(C)nc(N)nc1N1N=C1SC(C(C)=O)C(C)=O,27.8%
4,COc1cccc(CC2(CO)CCCN(Cc3cc4ccccc4[nH]3)C2)c1 (centres unmarked),-37.5%
5,O=C(c1ccco1)N1CCN(C(=S)Nc2cccc([N+](=O)[O-])c2)CC1,-63.3%
6,CC(=O)Nc1cccc(C(=O)Nc2ccccc2N2CCOCC2)c1,-0.962%
7,COc1ccc2c(=O)c3c(=O)n(Cc4ccco4)c(-c4ccccc4)nc3oc2c1,-32.2%
8,CNC(=S)NNC(=O)c1cccn(Cc2cccc(C(F)(F)F)c2)c1=O,22.2%
9,CC(OC(=O)c1ccc(-c2ccc(O)cc2)cc1)C(=O)NC1CCCCC1C (centres unmarked),-6.35%
10,Cc1ccccc1NNC(N)=S,5.65%
11,CCCN1CCN(C2CCCCC2NS(=O)(=O)c2ccc(Cl)cc2)CC1 (centres unmarked),-63.4%
12,CCn1c(SCC(=O)Nc2ccccc2C)nnc1-c1ccccc1O,1.99%
13,CCn1cc(C(=O)NCc2ccco2)c(=O)c2cc(S(=O)(=O)N3CCCCCC3)ccc21,-53.3%
14,CCCc1cc(=O)oc2cc(C)cc(OCC(=O)NCc3cccnc3)c12,-44.4%
15,O=C(COc1ccccc1)N1CCN(C(=O)c2ccc([N+](=O)[O-])cc2)CC1,-62.4%
16,CC1CCCC(NC(=S)NC(=O)c2cncc(Br)c2)C1C (centres unmarked),21.7%
17,CCN(CC)CCn1c(=S)[nH]c2cc(C(=O)N3CC(C)CC(C)C3)ccc2c1=O (centres unmarked),-14.7%
18,CCN1CCN(C2=NC(=O)/C(=C/c3ccc(C)o3)S2)CC1,-20.9%
19,CCc1nc(Nc2ccccc2)c2oc3ccccc3c2n1.Cl,-5.28%
20,COC(=O)c1ccc2c(c1)C(C)(C)C(/C=C/c1ccc(OC)c(OC)c1OC)=[N+]2C.[I-],-2.88%
21,COCCN1C=C(C(=O)OC)C(c2ccccc2C(F)(F)F)C(C(=O)OC)=C1,-8.36%
22,O=C(NC1CCCCC1)c1ccccc1NC(=O)C1CC(=O)N(c2ccccc2)C1 (centres unmarked),-76.8%
23,CC(=O)N1c2ccc(S(=O)(=O)NCCC(=O)NCCc3cccc(C)c3)cc2CC1C (centres unmarked),-4.31%
24,COc1ccccc1C(=O)N1CCN(Cc2nc3cc([N+](=O)[O-])ccc3n2C)CC1,-67.6%
25,CC1(O)CCN2C(=O)CCc3cccc1c32 (centres unmarked),-9.44%
26,COc1cc(-c2nc3ccccn3c2NCC2CCCO2)ccc1O (centres unmarked),-17.9%
27,CC1CC(C)CN(CCCNC(=O)Cn2cccc2C(=O)c2ccccc2)C1 (centres unmarked),-63.1%

row,SMILES,"hERG current change (%, negative = inhibition) at 10uM"
1,CN(CC(=O)Nc1ccccc1Cl)C(=O)CSc1ncc(C(F)(F)F)cc1Cl,9.55%
2,O=C(CSc1ncnc2c1nnn2Cc1ccc(F)cc1)NC1CCCCC1,11.8%
3,Cc1coc2cc3oc(=O)c(CCC(=O)N4CCC(C(=O)O)(c5ccccc5)CC4)c(C)c3cc12,0.933%
4,CCN(CC)CCN(C(=O)c1ccc2ccccc2c1)c1nc2ccc(F)cc2s1.Cl,-12.7%
5,CCN(CC)C(=O)CSc1nnc(CNc2ccc(F)cc2)o1,1.13%
6,CCOC(=O)C1CCCN(Cc2ccccc2C)C1 (centres unmarked),-15.1%
7,Cc1cc(C)n2nc(SCc3nnc(SCc4ccccc4)s3)nc2n1,-28.6%
8,CCOc1ccccc1N1CC(C(=O)NNC(=O)c2cc(OC)c(OC)c(OC)c2)CC1=O (centres unmarked),9%
9,O=C(Nc1cccc(Cl)c1)N1CCCC1,5.7%
10,CCN(CC)CCCNC(=O)c1[nH]c(C)c(C(=O)NC2CCCCC2)c1C,12.9%
11,Cc1cc(C)nc(NC(N)=NCCc2c[nH]c3ccccc23)n1,11.6%
12,CNS(=O)(=O)c1ccc(NC(=S)Nc2ccc3c(c2)OCO3)cc1,8.16%
13,CCN1CCN(Cc2cccc(Oc3ccccc3)c2)CC1,-35.9%
14,c1ccc(N2CCN(CC3CCCCC3)CC2)cc1,9.61%
15,CCc1ccccc1NC(=O)COc1cccc(-n2cnnn2)c1,-8.5%
16,COc1ccc(CNC(=O)c2nn(C)c3c2CS(=O)(=O)c2ccccc2-3)cc1,-24.5%
17,CCN1CCN(C(=O)c2ccc3c(Cl)c4c(nc3c2)CCCC4)CC1,6.65%
18,OC(COc1ccc2ccccc2c1Cl)CN1CCOCC1 (centres unmarked),-24.5%
19,Cl.OCCNc1nc(N2CCN(c3ccccc3)CC2)nc2ccccc12,-74.6%
20,O=C(Nc1ccc(F)c(Cl)c1)c1cccnc1,-65.9%
21,COC(=O)c1ccc(CO/N=C2\CCCc3nonc32)cc1,-35.1%
22,COc1ccc(N2C(=O)C(OC(C)=O)C2c2ccc(C)cc2)cc1 (centres unmarked),17.3%
23,CCOc1cccc(OCCOCCOc2ccccc2C(C)=O)c1,-7.23%
24,Cc1cc(C)c(C#N)c(SCc2ccccc2C)n1,17.7%
25,COCCCNC(=O)C1CCC(CNS(=O)(=O)c2ccc(C)cc2)CC1 (centres unmarked),14%
26,CCCCCN(C(=O)CCC(=O)OC(C)C(=O)NCc1ccccc1)c1c(N)n(CCCC)c(=O)[nH]c1=O (centres unmarked),-14.5%
